Rows were chosen to be rich in hits. Some 10% of all compounds tested hit in one or more screens of this group.
HP1b binding inh: HP1-beta chromodomain-methylated histone interaction inhibition; P83916; AlphaScreen HP1-beta / biotin-H3K9me3 peptide binding; Potency, µM (highest dose often 114 µM), for inactives: at the highest dose activity change, negative = inhibition, usual class: inhibitors; hit rate 0.56% among 390,000; AID 540317; also: nearly all actives have a fitted effect of over 70% in size
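AlphaScreen: HP1-beta (50 nM) preformed 30 min with biotin-H3(1-18)K9me3 peptide (50 nM) in PBS pH 7.4, 0.01% Tween-20. Compound added for 30 min at RT, then streptavidin donor/nickel chelate acceptor beads (10 ug/mL) for 30 min.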
BAZ2B block: BAZ2B (human) inhibition; Q9UIF8; AlphaScreen BAZ2B-H3K14Ac peptide displacement; Potency, µM (series often up to 114 µM), for the others: at the highest dose activity change, negative = inhibition, usual class: inhibitors; hit rate 4.4% among 360,000; AID 504333; also: % is scaled to controls: 0 for no effect and ±100 for the full control effect; nearly all actives have a fitted effect of over 60% in size
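Compounds, titrated to a top concentration of 110 uM, were incubated 30 min at room temperature with preformed BAZ2B/acetyl-K14 H3 peptide complex (50 nM each). Proximity signal was measured by AlphaScreen after 20 min with beads.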
JMJD2A Tudor inh: inhibitors of human JMJD2A Tudor domain. O75164. Potency, µM (highest dose often 114 µM), for inactives: at the highest dose activity change, negative = inhibition, usual class: inhibitors. AID 504339. AlphaScreen JMJD2A-Tudor / H3K4me3 peptide binding. hit rate 4.4% among 390,000; also: % is scaled to controls: 0 for no effect and ±100 for the full control effect; nearly all actives have a fitted effect of over 50% in size
Target sequence (O75164 whole entry, looked up, the tested form may be a part): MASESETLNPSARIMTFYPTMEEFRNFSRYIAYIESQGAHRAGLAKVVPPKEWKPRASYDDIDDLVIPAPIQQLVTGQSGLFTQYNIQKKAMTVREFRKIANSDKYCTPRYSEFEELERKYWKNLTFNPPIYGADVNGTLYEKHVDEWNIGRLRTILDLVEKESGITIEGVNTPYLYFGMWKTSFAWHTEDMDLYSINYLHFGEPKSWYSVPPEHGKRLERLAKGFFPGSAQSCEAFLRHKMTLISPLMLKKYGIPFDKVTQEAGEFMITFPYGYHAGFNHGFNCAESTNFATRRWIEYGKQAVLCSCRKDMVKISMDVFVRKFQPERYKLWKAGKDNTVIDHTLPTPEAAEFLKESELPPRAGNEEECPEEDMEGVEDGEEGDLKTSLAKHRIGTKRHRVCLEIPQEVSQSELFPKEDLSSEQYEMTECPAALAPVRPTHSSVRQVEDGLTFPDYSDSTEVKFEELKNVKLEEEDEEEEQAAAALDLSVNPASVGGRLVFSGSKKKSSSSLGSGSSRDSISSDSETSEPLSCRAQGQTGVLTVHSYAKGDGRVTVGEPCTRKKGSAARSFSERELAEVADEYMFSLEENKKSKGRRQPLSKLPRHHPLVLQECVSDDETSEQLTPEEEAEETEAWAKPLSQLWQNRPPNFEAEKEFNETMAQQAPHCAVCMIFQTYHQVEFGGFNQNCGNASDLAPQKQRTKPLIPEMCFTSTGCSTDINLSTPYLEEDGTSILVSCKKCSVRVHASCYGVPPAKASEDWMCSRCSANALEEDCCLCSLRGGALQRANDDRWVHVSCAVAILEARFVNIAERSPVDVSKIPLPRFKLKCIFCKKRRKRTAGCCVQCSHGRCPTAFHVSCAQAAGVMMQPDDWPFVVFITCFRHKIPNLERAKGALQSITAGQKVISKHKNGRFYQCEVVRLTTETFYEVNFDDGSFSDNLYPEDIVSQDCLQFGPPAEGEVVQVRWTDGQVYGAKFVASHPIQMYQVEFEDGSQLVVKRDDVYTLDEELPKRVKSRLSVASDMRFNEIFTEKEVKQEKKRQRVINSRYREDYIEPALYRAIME
G9a inh: inhibitors of human histone lysine methyltransferase G9a | Q96KQ7 | G9a H3K9 monomethylation, AlphaScreen, 2 h | Potency, µM (series often up to 102 µM), for the others: at the top dose activity, negative = inhibition, most hits filed as inhibitors | hit rate 8.8% among 350,000; also: % is scaled to controls: 0 for no effect and ±100 for the full control effect; nearly all actives have a fitted effect of over 75% in size
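G9a (20 nM) preincubated 15 min RT with compounds, then 500 nM biotinylated H3K9 peptide and 20 uM SAM added; 2 h RT reaction. Monomethyl-H3K9 product detected by AlphaScreen with anti-H3K9me1 antibody, streptavidin donor and anti-rabbit IgG acceptor beads.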
GLS inhibitor: inhibitors of human glutaminase (GLS) | hit rate 0.21% among 410,000 | GLS enzymatic activity, qHTS titration | Potency, µM (doses to about 45.5 µM), for the others: at the top dose activity change, negative = inhibition, usual class: inhibitors | AID 624170; also: % is scaled to controls: 0 for no effect and ±100 for the full control effect
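hKGA in 45 mM KH2PO4 (pH 8.2), 0.02% Tween-20 with compound, then 1mM L-Glutamine (stock as added) plus glutamate oxidase/HRP/Amplex red coupling mix. Fluorescence read initially and after 30 min at RT; signal change reflects glutamate formation.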
Starred values were filed as active, the others as inactive; u = inconclusive; x = no result shown; ! = not active in a repeat; [ ] = remark or other dose. Calls follow the shape of the dose curve; as a rule, active = well fitted curve in the direction sought with a large enough effect; inconclusive = small, poorly fitted or top-dose-only effect, or another doubt; inactive = no such curve, though single readings can be large; an effect the other way counts as inactive or inconclusive. Potency is read from the fitted curve at half-maximal effect.

SMILES	HP1b binding inh	BAZ2B block	JMJD2A Tudor inh	G9a inh	GLS inhibitor
CCOC(=O)C1=C(C)NC(=S)N(C(C)=O)C1c1ccccc1 (stereo unspecified)	7.6%	2.6%	-20.8%	-2.3%[59 µM]	2.7%
Cc1nc(CC(=O)Nc2ccc(N(C)C)cc2)cs1	12.9%	u	u	14.1µM*	-2.8%
Cc1ccc(C(=O)N[C@@H](Cc2ccccc2)C(=O)N2CCC3(CC2)NCCc2[nH]cnc23)cc1C	41.2%	-30.2%	24.1%	79.4µM*	-1.6%
CN(C)c1oc(-c2ccco2)nc1S(=O)(=O)c1ccc(Br)cc1	-24.5%	u	u	0.7%[12.7 µM]	0.4%
O=C(Nc1nnc(-c2ccc(Br)cc2)o1)c1ccco1	43.9%	79.4µM*	u	-22.6%	0.1%
N#CC(C(=O)C1CCCCC1)c1nc2ccccc2[nH]1 (stereo unspecified)	3.6%	-4.7%	-14.6%	17.1%[12.7 µM]	25.2%
COc1cccc(C(=O)N(Cc2ccc(N(C)C)cc2)Cc2ccco2)c1	u	22.4µM*	39.8µM*	12.6µM*	4.9%
COc1cc(/C=C(\C#N)C(=O)Nc2cc(C(F)(F)F)ccc2Cl)ccc1OCC(=O)Nc1cccc(C(F)(F)F)c1	18.8%	-1.4%	-19.5%	19.4%[59 µM]	4.1%
Nc1nn2c(-c3ccccc3)cc(=O)[nH]c2c1N=Nc1ccc(O)cc1	u	u	-28.3%	u	u
COc1ccc(NCc2nc3ccccc3n2CCOc2ccc(C)cc2)cc1	39.8µM*	10µM*	11.2µM*	14.1µM*	u
CN(C)c1ccc(N=Nc2ccc(S(=O)(=O)O)cc2)c2ccccc12	u	10µM*	35.5µM*	11.2µM*	20.4%
Cc1cccc(C)c1Nc1nnc(SCc2cc([N+](=O)[O-])cc3c2OCOC3)s1	21.4%	u	-32.4%	50.1µM*	-0.8%
Nc1ccc(N2CCN(c3cccc(Cl)c3)CC2)cc1	u	35.5µM*	44.7µM*	3.98µM*	52.6%
CCc1nc(C)cn1S(=O)(=O)c1cc(C)c(OC)cc1C	39.4%	-2.8%	-2.8%	50.1µM*	4.8%
CCC(=O)N1CCc2cc(Br)cc(S(=O)(=O)N3CCCC(C(=O)Nc4cccc(Cl)c4C)C3)c21 (stereo unspecified)	35.8%	0.5%	-19.1%	2.4%[59 µM]	-2.8%
Cn1ncc(S(=O)(=O)Cc2ccccc2)c(Br)c1=O	x	x	x	1.5µM*	x
Cc1cc(NC(=O)CN2CCc3ccccc3C2)nc2c1c(=O)oc1ccccc12	39.5%	-5.4%	-22.0%	28.2µM*	u
COc1cc(-c2nc3cccc(C)n3c2Nc2ccc3c(c2)OCCO3)ccc1O	-6.3%	x	-33.7%	u	0.8%
CC(O)(c1ccccc1)c1nc(-c2cc3ccccc3o2)cs1 (stereo unspecified)	x	x	x	x	1.9%
CCOc1ccc(NC(=S)N2CCCN(Cc3cccc(Cl)c3)C2)cc1	23.1%	u	-35.9%	-9.9%	1.5%
CC(=O)Nc1ccc(CN2CCN(C3CCCC3)C(CCO)C2)cc1 (stereo unspecified)	15.3%	4.9%	-8.3%	x	-1.5%
COc1ccccc1OCC(=O)NNC(=S)NC(=O)c1ccco1	4.2%	55.4%	79.4µM*	u	19.2%
O=c1cc(CN2CCOCC2)c2ccc(O)c(O)c2o1	42.3%	-8.9%	u	7.94µM*	15.7%
CCn1c(SCC(=O)O)nnc1-c1ccc2[nH]c(C)c(C)c2c1	-2.1%	-16.5%	-35.7%	14.1µM*	0.1%
Cn1c(N)c(C(=O)NCc2ccccc2)sc1=S	u	u	89.1µM*	u	-9.9%
SMILES	HP1b binding inh	BAZ2B block	JMJD2A Tudor inh	G9a inh	GLS inhibitor
O=C(NCc1ccccc1Cl)c1ccc2c(=O)n(CCCN3CCCC3=O)c(=S)[nH]c2c1	22.2%	3.8%	-9.8%	-10.8%[59 µM]	-9.0%
O=C(CC1SC2=NCCN2C1=O)Nc1ccc(Cl)cc1 (stereo unspecified)	16.9%	-0.1%	-9.2%	-1.9%[59 µM]	18.8%
CC(C)N1CCC(N2CCN(CC#Cc3ccccc3)CC2CCO)CC1 (stereo unspecified)	21.0%	-6.6%	-15.5%[57.1 µM]	x	3.3%
COCCCNC(=O)CC1C[C@H](C(=O)N(C(C)C)C(C)C)[C@@]2(C)c3[nH]c4ccccc4c3CCN2C1=O (stereo partly specified)	50.1%	x	7.2%	x	-3.0%
COc1ccccc1CNC(=O)Cc1ccccc1	47.0%	2.4%	-1.1%	u	-7.7%
O=C1NC(=O)/C(=C\c2ccc(Br)o2)S1	19.6%	-36.1%	u	44.7µM*	-22.5%
CCCN1/C(=C2/SC(=S)N(CC)C2=O)C=Cc2ccccc21	u	2µM*	3.16µM*	u	11.6%
COc1cc(/C=C/C(=O)c2ccc(NS(=O)(=O)c3ccc(C)cc3)cc2)cc(OC)c1O	u	u	-32.8%	39.8µM*	4.9%
COc1cc2[nH]c(=O)n(CCCCCC(=O)NCCCN3CCOCC3)c(=O)c2cc1OC	21.6%	2.0%	-7.6%	-0.4%[12.7 µM]	-0.2%
Cc1cc(SC(C)C(=O)NCC(=O)Nc2ccc(F)c(F)c2F)nc2ccccc12 (stereo unspecified)	35.3%	-3.2%	1.4%	22.9%	-5.1%
COCCCNCCCOc1ccc(Cl)cc1Br	u	u	0.891µM*	u	x
COc1cccc(NC(=S)N2CCN(c3ccccn3)CC2)c1	8.0%	-9.8%	89.1µM*	-1.0%	u
O=C(COC(=O)CCC1CCCC1)NCc1ccc(Cl)cc1	30.4%	-9.6%	-12.0%	-3.5%	2.7%
O=C(CCCSc1ccccc1)Nc1nc(-c2ccco2)c(-c2ccco2)s1	28.2µM*	22.4µM*	39.8µM*	u	1.1%
CC(/C=C/c1ccco1)=N/NC(=O)Cc1cccs1	5.7%	-32.2%	-27.8%	-2.3%[59 µM]	-9.5%
CC1=CC(C)C(C(=O)O)C(C(=O)Nc2cccnc2)C1 (stereo unspecified)	23.5%	-35.8%	-9.7%	0.3%	1.2%
CCS(=O)(=O)NCC(c1ccco1)N1CCN(c2ccccc2F)CC1 (stereo unspecified)	10.3%	1.2%	-22.6%	3.3%[59 µM]	7.5%
CCOC(=O)c1c(-n2cccc2)sc2c1CCCC2=O	12.4%	u	-12.4%[57.1 µM]	u	4.0%
Cn1cccc1CC(=O)N/N=C/C=C/c1ccco1	u	56.2µM*	u	12.6µM*	-0.6%
O=C(Cn1c(/C=C/c2ccccc2)nc2ccccc21)Nc1ccc(F)cc1	16.3%	-3.4%	50.1µM*	27.7%[59 µM]	u
CN(C)c1ccc(/C=C/C(=O)c2cccnc2)cc1	74.5%	4.9%	32.4%	10.6%	26.4%
O=C(Nc1ccc([N+](=O)[O-])cc1Cl)c1cc(Cl)ccc1O	11.3%	-2.8%	u	7.94µM*!	-1.3%
CC(NC(=O)C(=O)N1CCCCC1)C(c1cccs1)N1CCN(c2ccccc2)CC1 (stereo unspecified)	22.6%	-37.4%	-28.6%	u	27.0%
CCCCN(C)CCn1c(=S)[nH]c2ncccc2c1=O	-12.2%	3.5%	u	50.1µM*	26.4%
COC(=O)c1sc(SC)c(S(=O)(=O)C(C)C)c1N/N=C(\C#N)C(=O)c1ccccc1	-14.3%	-29.0%	u	44.7µM*	25.8%
O=C(COc1ccccc1)Nc1ccc2c(c1)nc1n2CCSC1	1.4%	0.6%	-15.7%	u	-7.0%
COc1cccc(CNC(=O)CCNS(=O)(=O)c2ccc3[nH]c(=O)oc3c2)c1	31.4%	-9.0%	-7.5%	10.2%	-1.1%
CC(=O)Oc1cccc(Nc2ncnc3ccccc23)c1	27.5%	-2.4%	-0.7%	u	3.1%
